Records with an inconclusive call do not appear. Active and inactive are the calls of the source.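 Rule for the calls, unless noted: active = viability at or under a set limit in both replicates, limit being median viability minus 3 SD (cut at about 48% in these data, passing the limit was not always enough); inconclusive = at or under the limit in just one replicate; inactive = at or above the limit in both replicates.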
Key:
[1] = Her2 expression decrease, cell viability multiplex – SKBR3 breast tumor cells, AlphaScreen, ATP viability, primary screen (AID 461;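 active = Her2 level under about 52% in both replicate screens, with viability over 70% of control, limit read from the data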;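 for Her2 level: lower value means less Her2 protein in the cells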;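 for viability: percent of carrier control wells set as 100% viability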); conditions: SKBR3 Her2 protein level, 18-24 h, measured here: SKBR3 viability, ATP luminescence, at 10 µM
[2] = target: Receptor tyrosine-protein kinase erbB-2 (Homo sapiens) (UniProt P04626); experiment: as above; conditions: 18-24 h, at 10 µM, stronger effect = lower value
Receptor tyrosine-protein kinase erbB-2 (Homo sapiens), sequence (P04626 whole entry, looked up): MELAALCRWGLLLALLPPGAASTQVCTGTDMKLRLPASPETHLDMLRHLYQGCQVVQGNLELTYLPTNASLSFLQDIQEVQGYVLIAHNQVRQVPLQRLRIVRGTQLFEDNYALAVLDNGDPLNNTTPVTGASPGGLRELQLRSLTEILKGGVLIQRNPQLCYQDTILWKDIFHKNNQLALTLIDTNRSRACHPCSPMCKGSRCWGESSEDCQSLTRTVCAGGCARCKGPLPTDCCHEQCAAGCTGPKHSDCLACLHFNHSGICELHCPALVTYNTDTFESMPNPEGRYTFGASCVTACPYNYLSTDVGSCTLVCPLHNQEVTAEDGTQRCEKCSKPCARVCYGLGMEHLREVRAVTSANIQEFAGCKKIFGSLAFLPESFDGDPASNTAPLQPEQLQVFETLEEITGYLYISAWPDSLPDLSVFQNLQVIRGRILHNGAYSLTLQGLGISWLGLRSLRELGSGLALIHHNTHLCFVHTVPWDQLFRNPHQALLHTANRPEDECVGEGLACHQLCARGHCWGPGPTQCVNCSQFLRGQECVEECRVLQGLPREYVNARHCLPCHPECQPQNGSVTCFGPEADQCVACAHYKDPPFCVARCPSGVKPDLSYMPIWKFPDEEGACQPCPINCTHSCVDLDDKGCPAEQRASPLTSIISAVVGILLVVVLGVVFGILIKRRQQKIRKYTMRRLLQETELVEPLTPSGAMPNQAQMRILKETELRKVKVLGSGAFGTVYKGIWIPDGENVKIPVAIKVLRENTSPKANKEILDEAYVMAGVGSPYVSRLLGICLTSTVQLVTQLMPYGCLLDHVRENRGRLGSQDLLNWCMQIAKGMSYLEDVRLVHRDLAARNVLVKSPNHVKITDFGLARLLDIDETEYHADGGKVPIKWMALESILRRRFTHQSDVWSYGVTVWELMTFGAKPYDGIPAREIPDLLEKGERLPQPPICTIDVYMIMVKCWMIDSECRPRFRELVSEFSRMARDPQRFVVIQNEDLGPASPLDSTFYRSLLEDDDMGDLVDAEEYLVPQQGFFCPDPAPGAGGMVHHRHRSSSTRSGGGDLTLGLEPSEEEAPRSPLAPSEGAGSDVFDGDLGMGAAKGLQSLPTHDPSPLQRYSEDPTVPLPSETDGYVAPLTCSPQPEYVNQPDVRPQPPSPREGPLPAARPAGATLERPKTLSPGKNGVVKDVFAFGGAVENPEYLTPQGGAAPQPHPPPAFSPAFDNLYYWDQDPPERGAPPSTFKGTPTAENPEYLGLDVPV

[3] = reduced viability of SK-BR-3 breast cancer cells – cell-based, 24 h, human, pilot screen (AID 572;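 active = viability at or below 10% of carrier control in both of two separate runs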;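 note: compound exposure lasted between 18 and 24 h rather than exactly 24 h; 100% = carrier-treated control wells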); conditions: SK-BR-3 viability, CellTiter-Glo luminescence, at 10 µM, stronger effect = lower value
[4] = HUVEC growth inhibition – cell-based, human, primary screen (AID 575;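 active = viability at or below 30% in both replicate assays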;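 note: 100% = median of untreated cell wells with 0.1% DMSO on each plate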); conditions: HUVEC proliferation, CellTiter-Glo luminescence, 72 h; at 10 µM; stronger effect = lower value
[5] = H69AR cell proliferation blockers – human, duplicate replicates, primary screen (AID 580); conditions: H69AR lung tumor cells viability, ATP luminescence, 72 h; at 10 µM; stronger effect = lower value;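 note: 100% = mean luminescence of untreated wells and 0% = no signal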
[6] = MRP1 drug-resistance reversers in H69AR cells – cell-based, doxorubicin co-treatment, pilot screen (AID 601;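 active = viability loss from added drug above about 55%, and viability with drug at most 40%, in both replicates, limit read from the data, passing the limit was not always enough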); conditions: CellTiter-Glo, 72 h, at 10 µM; for differential viability (reversal): stronger effect = higher value
[7] = yeast transport mutant growth inhibition pilot in 384-well plates, post-Golgi transport modulator project (AID 636; in the data active = inhibition above about 31%); conditions: absorbance 615 nm, about 18 h, stronger effect = higher value
[8] = growth suppression of yeast trafficking mutant, preliminary HTS, modulators of trafficking downstream of Golgi apparatus project, 1536-format plate, OD 615 nm (AID 637; in the data active = inhibition above about 30%); conditions: yeast transport mutant growth, absorbance 615 nm, 18 h; stronger effect = higher value
[9] = S. cerevisiae growth inhibition in permissive medium (OD615), pilot counter-assay for S. cerevisiae lifespan shortening project, permissive growth control (AID 705;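 active = growth inhibition above 25% in both replicates, a cutoff set 3 SD above the mean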); conditions: OD615, 24 h, at 10 µM, stronger effect = higher value
[10] = S. cerevisiae growth inhibition in restrictive medium, OD615, pilot screen, restrictive growth control, yeast lifespan reduction project (AID 706;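 active = growth inhibition above a set limit, 3 SD over mean compound inhibition, in both replicates, cut at about 43% in these data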;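 note: modified DeaD lifespan yeast strain shifted to restrictive glucose medium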); conditions: OD615, 48 h, at 10 µM, stronger effect = higher value
[11] = doxorubicin toxicity protection in MRP-1 cells – H69AR cells, CellTiter-Glo, duplicate, MRP-1 activator project, pilot screen (AID 807;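 active = viability increase at or above a cutoff of the median across tested compounds plus 3 SD, cut at about 8.5% in these data, passing the limit was not always enough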;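 note: compound pretreatment 18-22 h then 72 h combined with doxorubicin; 0% = doxorubicin alone and 100% = vehicle without doxorubicin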); conditions: H69AR viability with doxorubicin, CellTiter-Glo luminescence; at 10 µM; stronger effect = higher value
[12] = viability of HCT116 without oncogenic beta-catenin – human colon tumor cells, pilot screen (AID 823;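 active = cell viability at or below a set limit in both duplicate runs, the limit being the all-compound median minus 4 SD, cut at about 23% in these data, passing the limit was not always enough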;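 note: 0% = wells killed by 20 µM Hyamine and 100% = untreated DMSO cell wells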); conditions: HCT116 beta-catenin knockout viability, CellTiter-Glo, 60 h; at 10 µM; stronger effect = lower value
[13] = viability of PTEN-null HCT116 cells – cell-based, HCT116 clonal line, CellTiter-Glo, pilot screen (AID 824;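 active = viability at or below 27.92% in each of two runs, the all-compound median minus 4 SD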;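 note: 0% = 20 µM Hyamine control and 100% = vehicle cell control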); conditions: HCT116 PTEN-deleted viability, 60 h, at 10 µM, stronger effect = lower value
[14] = RAM pathway blockade in budding yeast – dse1pr::URA3 reporter, 5-FOA selection, pilot screen (AID 869;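 active = inhibition over a set limit, the all-compound mean plus 3 SD, in both replicate runs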;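 note: 0% = DMSO wells with no growth and 100% = 10 µM 1-NA-PP1 with full growth; RAM network block rescues cells from 5-FOA so hits raise OD615 growth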); conditions: S. cerevisiae dse1pr::URA3 5-FOA growth, OD615, 2 d; at 10 µM; stronger effect = higher value; strain carries analog-sensitive mutant Cbk1 kinase
[15] = RAM signaling pathway blockade in yeast – S. cerevisiae, Pdr1DBD-CYC8 efflux-inhibited sensitized strain, primary screen (AID 1298;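 active = RAM network inhibition above 8.4% in each of two replicates, 3 SD over the compound average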;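 note: 0% = DMSO untreated cells without growth and 100% = 10 µM 1-NA-PP1 full growth; higher means more yeast growth rescued from 5-FOA killing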); conditions: S. cerevisiae cbk1-as DSE1-URA3 strain, 5-FOA growth OD615, 2 d; at 50 µM; stronger effect = higher value
[16] = H69AR cells + 2 uM doxorubicin, measured here: viability with 2 uM doxorubicin, stronger effect = lower value
[17] = H69AR cells, compound alone cytotoxicity

SMILES	viability [1]	Her2 level [2]	viability [3]	viability [4]	viability [5]	differential viability (reversal) ([6]; H69AR cells + 2 uM doxorubicin)	viability [6, 16]	viability [6, 17]	inhibition [7]	inhibition [8]	growth inhibition [9]	growth inhibition [10]	viability increase [11]	viability [12]	viability [13]	inhibition [14]	RAM network inhibition [15]
O=C(Cc1cccs1)Nc1ccccc1NC(=O)Cc1cccs1	81%	87.5% (inactive)	81% (inactive)	107% (inactive)	94.7% (inactive)	3.74% (inactive)	91%	94.7%	-1.15% (inactive)	-7.83% (inactive)	-1.23% (inactive)	-8.9% (inactive)	-4% (inactive)	92% (inactive)	91.9% (inactive)	0.905% (inactive)	-0.25% (inactive)
O=C(OCCN(CCOC(=O)c1ccncc1)S(=O)(=O)c1cccs1)c1ccncc1	102%	75.5% (inactive)	102% (inactive)	99.2% (inactive)	104% (inactive)	6.43% (inactive)	97.3%	104%	-1.64% (inactive)	1.75% (inactive)	4.38% (inactive)	1.04% (inactive)	-2.14% (inactive)	102% (inactive)	97% (inactive)	1.63% (inactive)	4.78% (inactive)
COCCOC(=O)c1[nH]c2c(c1C)C(=O)CC(c1ccco1)C2 (stereo not drawn)	85%	71.5% (inactive)	85% (inactive)	57% (inactive)	23.6% (active)	-37.2% (inactive)	60.9%	23.6%	0.64% (inactive)	5.67% (inactive)	-16% (inactive)	-15.1% (inactive)	-4.07% (inactive)	18.9% (active)	23.9% (active)	2.79% (inactive)	2.52% (inactive)
O=C(NCCCN1CCOCC1)c1cc(-c2ccc(O)cc2)on1	100%	87.5% (inactive)	100% (inactive)	83.7% (inactive)	94.8% (inactive)	5.84% (inactive)	89%	94.8%	-6.4% (inactive)	-4% (inactive)	-9.88% (inactive)	-16.8% (inactive)	-6.65% (inactive)	92.3% (inactive)	93.7% (inactive)	-0.505% (inactive)	0.12% (inactive)

— PubChem BioAssay
